# Measurements published in PubChem BioAssay (NCI).
# This is part of a sample that, as a whole, favours compounds with a hit. Of some 79,000 tested, about 15% had one in any assay. A number with no mark means an inactive call. Activity calls are given as the source filed them. No stated cut-off is given here; in the data, active means growth inhibition above about 70%; inactive means the rest.
# Experiments:
# [1] = NCI Yeast Anticancer Drug Screen. Data for the rad50 strain (AID 155);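 further: 0% = growth of vehicle-only cultures of the same strain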; details: S. cerevisiae rad50 strain growth inhibition; at 50.0 µM; active compounds read high
# Outline: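 Growth of the mutant yeast was measured after compound exposure and referenced to vehicle-treated cultures.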
# [2] = NCI Yeast Anticancer Drug Screen. Data for the mec2-1 strain (AID 157); details: S. cerevisiae mec2-1 strain, at 50.0 µM, active compounds read high
# Outline: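 Readout is yeast growth inhibition, normalised to vehicle-treated controls, in the mec2-1 strain exposed to compound.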
# [3] = NCI Yeast Anticancer Drug Screen. Data for the sgs1 mgt1 strain (AID 161);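 further: 0% = growth of cultures given vehicle only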; details: S. cerevisiae sgs1 mgt1 strain, at 50.0 µM, active compounds read high
# Outline: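 Compounds are added to genetically altered yeast, and growth is compared with cultures given vehicle alone to give percent inhibition.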
# [4] = NCI Yeast Anticancer Drug Screen. Data for the cln2 rad14 strain (AID 165);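 further: 0% = growth equal to vehicle treated cultures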; details: S. cerevisiae cln2 rad14 strain, at 50.0 µM, active compounds read high
# Outline: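 Relative to vehicle controls, growth inhibition of compound-treated cln2 rad14 yeast was recorded.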
# [5] = NCI Yeast Anticancer Drug Screen. Data for the bub3 strain (AID 167); details: S. cerevisiae bub3 mutant strain, at 50.0 µM, active compounds read high
# Outline: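 Whole-cell yeast assay. The mutant strain was incubated with compounds, and growth inhibition was determined by comparison with vehicle-treated cells.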
# [6] = NCI Yeast Anticancer Drug Screen. Data for the mlh1 rad18 strain (AID 175); details: S. cerevisiae mlh1 rad18 strain growth inhibition; at 50.0 µM; active compounds read high
# Outline: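 Test agents were incubated with a yeast strain of defined genotype (DNA damage repair defect). Inhibition of growth was derived by comparison with vehicle-exposed cultures.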
Compound,growth inhibition [1] [%],growth inhibition [2],growth inhibition [3],growth inhibition [4] [%],growth inhibition [5],growth inhibition [6]
CCCCC1(CCC)C(=O)NC(=O)NC1=O,9.8,9.5%,1%,13.7,1%,15.8%
COc1ccc([Se]c2ccc(OC)cc2OC)c(OC)c1,-19.1,-39%,2.8%,-18.3,8.5%,-13.2%
COc1ccc2[nH]cc(CCN(C)C)c2c1,4.8,-24.8%,1.85%,17.1,-1.6%,-9.85%
O=S(=O)(O)O.[Cr+3].[NH-]CC[NH-].[NH-]CC[NH-].[NH-]CC[NH-],-20.7,-20.1%,0.75%,-36.5,10%,7.25%
COc1ccc(-n2c(C)nc3ccccc3c2=O)cc1CN(CCCl)CCCl,4.45,-3.55%,-8.15%,-22.1,2.6%,2.3%
CC1=C2[C@H]3OC(=O)[C@@H](C)[C@@H]3CC[C@@]2(C)C=CC1=O,20.6,5.9%,1.15%,15.2,2.25%,12.6%
CC1=NCCc2c1[nH]c1cc(O)ccc21,6.65,-28.1%,-12.6%,-3.85,-15.6%,4%
CCN(CC)[P+](C1=C(Cl)C(=O)C(Cl)=C(Cl)C1=O)(N(CC)CC)N(CC)CC,1.25,-12%,-6.6%,-19.5,8.45%,-17.5%
CC(C)C(O)(C(=O)OCC1=CC[N+]2([O-])CCC(O)C12)C(C)O (configuration not stated),-16.9,-29.7%,-9.7%,4,-7.45%,-7.3%
CCCCCC[n+]1noc(N)c1-c1ccc(-c2c(N)on[n+]2CCCCCC)cc1,17.6,-1.35%,26.1%,21.8,16.2%,18.5%
C=CCNCC(O)c1ccccc1 (configuration not stated),13.5,-14.2%,-11.8%,6.7,6.5%,4.6%
CC1(C)CCC[N+]1(C)CCC(C(N)=O)(c1ccccc1)c1ccccc1 (configuration not stated),12.7,5.3%,6.6%,4.45,8.8%,3.35%
O=C1NC(=O)C(F)(n2cc(F)c(=O)[nH]c2=O)C(O)N1 (configuration not stated),-47.8,-31.3%,-10.2%,-40,-13.4%,-54.9%
CN1CCC(O)(c2ccccc2)C(c2ccccc2)C1 (configuration not stated),0.25,1.05%,-8.45%,0.4,0.6%,-0.05%
CC1CN1C1c2ccccc2CC1O (configuration not stated),1.2,-13.2%,-11.8%,-15.4,-20.3%,-8.95%
N#Cc1ccccn1,13.1,-30.7%,12.7%,-6.95,3.5%,5.9%
OCCNC1CCCCC1,5.15,-1.65%,-13.8%,-1.8,3.55%,-16.1%
C#CCN(C)C(=O)N(CC#C)N=O,15.2,-4.95%,1.75%,-11,-6.55%,-23.4%
CN(C)C1OCCO1,-8.45,-36.1%,-11%,1.4,-7.05%,-3.35%
COc1nc(N2CCNCC2)nc2c1CCCC2,4.85,-10.7%,-21.1%,17.8,-0.75%,-0.45%
CCCCCCCCCCC[CH2][Hg][Cl],8.6,3.15%,12.4%,-18.6,-3.45%,-3.1%

Compound,growth inhibition [1] [%],growth inhibition [2],growth inhibition [3],growth inhibition [4] [%],growth inhibition [5],growth inhibition [6]
COc1ccc2c(c1O)[C@@]13CCCC=C1[C@@H](C2)[N+](C)(C)CC3,22.4,13.7%,-19.9%,15.8,-1.35%,-29.6%
[Cl][Sn]1([Cl])[CH2]CCCCCC[CH2][Sn]([Cl])([Cl])[CH2]CCCCCC[CH2]1,26.4,6.75%,24.1%,33.8,-2.05%,18.7%
CN(C)CCN1C(=O)CN=C(c2ccccc2Cl)c2cc(Cl)ccc21,15.8,12.2%,27%,2.75,0.2%,27.6%
CC(=O)[CH-]C(C)=O.CC(=O)[CH-]C(C)=O.CC(=O)[CH-]C(C)=O.CCC(=O)O.[Zn+2].[Zn],-20.9,-9.35%,-18.4%,-38,-0.15%,-26.3%
COc1cc(N(CCCl)CCCl)c(OC)cc1C=Nc1cccc(Cl)c1,31.4,10.3%,44.4%,10.6,24.6%,34.2%
O=C(Nc1ccc(S(=O)(=O)F)cc1)c1ccc2ccccc2c1O,9.85,31.8%,32.5%,2.15,27.9%,25.4%
O=C(c1ccccc1)c1c(CC(O)c2ccccc2)n(C(=O)c2ccccc2)c2ccccc12 (configuration not stated),10.6,-20.1%,-14.3%,-67.2,-22.9%,-13.9%
O=CNc1ccccc1,18.6,1.7%,0.85%,6.5,7.65%,7.25%
Cc1ccc2nc(CCl)[nH]c2c1,31.6,-5.65%,34%,18.4,-18.1%,58.7%
Nc1cccc2ccccc12,17.1,-9.95%,6.65%,-28.9,19.2%,4.4%
CCCCCCCCCCNP(=O)(Oc1ccccc1)Oc1ccccc1,-21.8,4.05%,-16.4%,-24.5,-4.75%,-23.9%
O=[N+]([O-])c1ccc(SSC(Cl)(Cl)Cl)cc1,33,94.2% (active),93.5% (active),13.4,78.5% (active),84.4% (active)
CN1CCC2(CC1)COCc1ccccc12,-9.4,-5.55%,-2.7%,-19.1,11.2%,4.8%
CSP(=S)(SC)SC(C)C,19,1.65%,24.1%,27.2,6.5%,-4.45%
N#CN=C(N)NC#N,24.1,12.9%,7.3%,0.55,13.8%,17.1%
CCC(Br)C(=O)OCCCl (configuration not stated),12,13.7%,7.7%,-4.75,15.5%,3.6%
C#CCOC(N)=O,1.05,-15.1%,-7.65%,-18.6,-14.8%,-17.6%
CCOC(=O)C[Se]CC(=O)OCC,-8.65,11.2%,11.2%,-14.2,43.8%,28.3%
N#CCc1ccc(O)cc1,1.25,6.75%,-20.8%,-5.1,-4.7%,14%
CCN(CC)CCn1ccc2ccccc21,-11.4,-18.4%,-9.85%,17.3,-27.1%,-5.95%
OC(Cc1ccccn1)C(Cl)(Cl)Cl (configuration not stated),-10.2,-13.5%,-1.7%,-15.6,4.35%,3.9%
